The values that follow come from PubChem BioAssay (NCI).

The structures appear in SMILES notation. This is part of a sample that, as a whole, favours compounds with a hit. Of some 83,000 tested, about 20% had one in any assay.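 Values shown are percent growth following 48 h exposure of cells in 96-well plates to a single concentration of compound; below 10 was considered active.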 Active and inactive are the calls of the source.

This assay concerns SK-MEL-28 melanoma. Description: NCI-60 one-dose screen, 48 h (100 = growth as untreated, 0 = no growth, -100 = all killed). As to conditions: 10 µM unless noted. The method, then: Growth inhibition of the SK-MEL-28 human tumor cell line is measured as a screen for anti-cancer activity. Cells are grown in 96 well plates and exposed to the test compound for 48 hours. Compounds are tested at a single concentration, which is 10^-5 M for most compounds. The reported endpoint is percent growth (GI% or GIPRCNT), where numbers from 0 - 100% represent growth inhibition, and numbers from -100% - 0 represent cell death. For example, a value of 40 represents 60% growth inhibition. A value of 0 means no net growth occurred over the course of the experiment. A value of -40 indicates 40% of cells at the beginning of the experiment died by the end of the experiment. A value of -100 means all cells are dead at the end of the experiment.
NCI-60 Human Tumor Cell Lines Screen was performed using the standard one-dose NCI protocol, which is described in more detail at https://dtp.cancer.gov/discovery_development/nci-60/default.htm.
Compounds with GIPRCNT values below 10 were considered active. Activity score was based on GIPRCNT using the following formula: […]
Score is 0 for GIPRCNT values of 100 or above, 50 for GIPRCNT values of 0, and 100 for GIPRCNT values of -100.
As to `Cc1nn(-c2ccccc2)c(N2CCOCC2)c1-c1nc2ccc([N+](=O)[O-])cc2[nH]1`, the growth is 102% (inactive).

Take `O=C(Nc1cccc(F)c1)c1cc(=O)[nH]c2cc(Br)ccc12`: the growth was 62.3% (inactive).

For the compound `Cc1ccc(S(=O)(=O)Oc2ccc([N+](=O)[O-])cc2[N+](=O)[O-])cc1`, the growth is 113% (inactive).

For `COc1cc2c(c(Br)c1N)-c1cc(Br)c(N)cc1C2=O`, the growth is 81.4% (inactive).

As for `C=C(C)[C@@H]1CC[C@]2(C(=O)OC)CC[C@]3(C)[C@H](CC[C@@H]4[C@@](C)(CCc5nn[nH]n5)[C@H](C(=C)C)CC[C@]43C)[C@@H]12`, the growth was -63% [100 µM] (active).

On to `COc1ncc(-c2ccc3nc(N)n(-c4ccccc4C(F)(F)F)c(=O)c3c2)cc1S(=O)(=O)Nc1ccc(F)cc1F`, for which the growth was 53.9% (inactive).

In the case of `O=c1[nH]cnc2c1ccn2C1OC(CO)C(O)C1O` (stereo not given), the growth was 91.2% (inactive).

Regarding `c1nc(N2CCOCC2)c2[nH]ccc2n1`, the growth was 106% (inactive).

`COc1cc2c(c(OC)c1)C1c3cc(OC)ccc3NC(=O)N1CC2` (stereo not given): the growth was 88.9% (inactive).

In the case of `Cn1cc(-c2nnc(-c3cn(C)c4ncc(Br)cc34)s2)c2cc(Br)ccc21`, the growth was 95.9% (inactive).

Turning to `COc1ccc(OC)c(NC=O)c1`, the growth is 115% (inactive).

For the compound `CCOC(=O)c1nn(C2CCCCO2)c2ccc(NC(=O)CSc3nc4ccccc4c(=O)[nH]3)cc12` (stereo not given), the growth is 105% (inactive).

For `OC(c1ccc(Cl)cc1)(c1ccc(Cl)cc1)C(O)(c1ccc(Cl)cc1)c1ccc(Cl)cc1`, the growth was 73.7% (inactive).

Turning to `CC(C)C1=NOC(=O)C1=Cc1cn(-c2ccco2)nc1-c1ccccc1`, the growth was 99% (inactive).

For `CC[C@@](C)(NC(=O)[C@H](C)NC(=O)CCNC(=O)C(C)(C)NC(=O)[C@H](C)NC(=O)[C@@H]1CCCN1C(=O)[C@@](C)(CC)NC(=O)[C@H](Cc1ccccc1)NC(=O)C1CCCN1C(=O)C(C)(C)NC(=O)C1CCCN1C(=O)C(C)(C)NC(C)=O)C(=O)NCCC(=O)N[C@@H](CC(C)C)C(=O)NC(C)(C)C(=O)NCCC(=O)N[C@@H](CC(C)C)C(=O)NC(C)(C)C(=O)NC(C)(C)C(=O)N[C@@H](CC(C)C)C(=O)NCCC(=O)NCO` (stereo not given in full), the growth is -84.1% (active).

`CCN(CC)CCCOc1ccc2c(c1)O/C(=C\c1cccc(OC)c1)C2=O`: the growth was 101% (inactive).

As for `C=C(CN=[N+]=[N-])[C@@H]1CC[C@]2(C)[C@H](CC[C@@H]3[C@H]4[C@H]5OC(=O)[C@@]4(CCC5(C)C)CC[C@]32C)[C@@]1(C)CCC#N`, the growth was 98.4% [100 µM] (inactive).

For the compound `NC(=O)CC1C=CCC1` (stereo not given), the growth is 109% (inactive).

For `Nc1nc(Nc2ccccc2)c2ncn(Cc3cc4c(cc3Br)OCO4)c2n1`, the growth was 52% (inactive).

Regarding `Nc1cc(Cl)cc2cccnc12`, the growth is 113% (inactive).

As for `Cc1ccc(NC(=S)/N=c2/n(-c3ccccc3)nc3n2CCN3C2=NCCN2)cc1`, the growth is 108% (inactive).

Consider `COc1ccc(C(=O)/C=C/c2ccccn2)c(O)c1`, for which the growth is 90.7% (inactive).

As for `N#C/C(=C(/O)CCCO)c1nc2ccccc2c(=O)[nH]1`, the growth was 110% (inactive).

As to `CC(C)OC(=O)Nc1cc(F)c(F)cc1F`, the growth was 96% (inactive).

Take `N#C/C(C(=O)c1ccccc1)=C1/C(=O)Nc2ccccc21`: the growth is 113% (inactive).

For the compound `COC(=O)[C@@H](NC(=O)NC(=O)NC(=O)CI)C(C)C`, the growth was 91.7% (inactive).

As for `CCOC(=O)c1ccc2nc(-c3c(C)nn(-c4ccccc4)c3N3CCOCC3)[nH]c2c1`, the growth was 110% (inactive).

`Cc1ccc(NCCN2CCCCC2)c2c(=O)c3ccccc3sc12`: the growth is 11% (inactive).

On to `c1cc2ccc1CNCCN1CCNCc3ccc(cc3)Oc3ccc(cc3)CNCCN(CCNCc3ccc(cc3)O2)CCNCc2ccc(cc2)Oc2ccc(cc2)CNCC1`, for which the growth is 14.7% (inactive).

In the case of `C=C(C)[C@@H]1CC[C@]2(C(=O)NCCCN)CC[C@]3(C)[C@H](CC[C@@H]4[C@@]5(C)CC[C@H](O)C(C)(C)[C@@H]5CC[C@]43C)[C@@H]12`, the growth is -31.4% [100 µM] (active).

Turning to `C=CC1=C(C)C2=NC1=CC1=NC(=CC3=C(C)C4=C(O)C(C(=O)O)C(=C5NC(=C2)C(C)C5CCC(=O)O)C4=N3)C(CC)=C1C` (stereo not given), the growth is 104% (inactive).

For the compound `C=C1C(=O)O[C@H]2[C@H]1CC/C(COC(=O)NCc1ccc(Cn3c(=O)sn(-c4ccc(Cl)cc4)c3=O)cc1)=C\CC[C@@]1(C)O[C@@H]21`, the growth was 101% (inactive).

As for `CCCCC1COc2cccc3c2N1C=C/C3=C\C(=O)n1ccc2ccccc21` (stereo not given), the growth is 92.5% (inactive).

For `CCc1ccc(NC(=O)N[C@@H](Cc2cc(F)cc(F)c2)C(=O)N[C@@H]2C(=O)N3C[C@H](O)C[C@H]3C(=O)N3CCOC[C@H]3C(=O)N[C@@H](C)C(=O)N3C[C@H](C)C[C@H]3C(=O)O[C@H]2C)cc1`, the growth is 39.7% (inactive).

`Fc1ccc(NC(=S)c2ccccc2)cc1`: the growth was 102% (inactive).

Consider `Cn1cc(-c2nnc(-c3ccccc3)s2)c2cc(Br)cnc21`, for which the growth is 97.6% (inactive).

On to `COC(=O)c1cc(O)c2c(c1C(=O)OC)C[C@H]1[C@@H]3CC=C4C[C@@H](O)CC[C@]4(C)[C@H]3CC[C@]21C`, for which the growth was 46.3% (inactive).

Regarding `COc1ccc(C(=O)c2nccc3cc(OC)c(OC)cc23)cc1OC`, the growth was 90.7% (inactive).

As for `CC1(C)CC[C@]2(C(=O)O)CC[C@]3(C)C(=CC[C@@H]4[C@@]5(C)C/C(=C/c6cccnc6)[C@H](O)C(C)(C)[C@@H]5CC[C@]43C)[C@@H]2C1`, the growth is -35.3% [100 µM] (active).

For `COc1cc2c(=O)[nH]c3cc([N+](=O)[O-])ccc3c2cc1[N+](=O)[O-]`, the growth is 78.5% (inactive).
